Assay results published in the supplement of paper PMC11417369.
± gives the standard deviation of the averaged measurements. In all, about 25,000 sequences were measured (“ln(normalized median fluorescence intensity)”: median about 10, highest 2% from about 12 on). Many of the other results were omitted from the sample, so the highest values are more common in it than they were.

Each sequence was assayed on PfAP2-G AP2 domain (GST-tagged) (assay: gcPBM binding intensity (ln(normalized median fluorescence intensity)); higher = stronger DNA binding).
Outline: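 An Agilent 4 × 180k array carrying primer-extended double-stranded 36-bp intergenic genomic probes and negative controls received GST-tagged P. falciparum DNA-binding domains expressed in E. coli, about 25 μg on average, for 1 h. The binding buffer contained 1× PBS, 1% milk, 0.2 mg/ml BSA, 0.5% salmon testes DNA and 0.03% Triton X-100. Binding intensity is the top Masliner-normalised natural-log median intensity across replicate spots of either probe orientation, read after Alexa488 anti-GST antibody staining and a 488 nm scan.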

Sequence	gcPBM binding intensity (ln)
TTAATATTTTGATGTGTACACATTAAAATAGTTTTA [CACACA_site5712]	11.8 ± 0.89
TTTTTTTTTTTTTACACACACAAAATATTATCTGTA [CACACA_site5378]	9.83 ± 0.42
CCATATGATATATATTGTACATTATATATTATTTCT [XGTACX_site1697]	10.7 ± 0.45
ATATCTTCACTTATATGTACTTACATTTTTTTTTTT [XGTACX_site8696]	11.4 ± 0.81
TATTATATATAATATTGTACATTAAAATATTAAAGA [XGTACX_site3698]	10.9 ± 0.67
TTATAATTAAGATATAATCAATAATAACAAATGAAC [CACACA_negctrl_site1690]	9.84 ± 0.014
AATAAAAAAAATTTCTGTACATATATTTATTATATA [XGTACX_site1883]	11.1 ± 0.74
TCTTTTGTTTAACCTACATGCAGAATATAAGTCTTC [TGCATGCA_site99]	10 ± 0.2
CATATAATAAATAATACACACATATTGGAAATATAT [CACACA_site3212]	9.98 ± 0.057
CAACAAAAATTATTTACACACAAAAGGCAAGGAAAT [CACACA_site1971]	10.5 ± 0.28
TATATATATATAACAACACACACAGATCATAAAACT [CACACA_site8670]	10.3 ± 0.27
TTATTTTCATATAGGTGTACATAAAAATATTCTTAT [XGTACX_site8861]	11.6 ± 0.82
TAATTTTCATATTTCTGTACATATATTATAAATATA [XGTACX_site3480]	11 ± 0.69
ATAAATAATTGTAGTTGTACATGATATTTTTATTAC [XGTACX_site550]	11.1 ± 0.63
ATAAATAAAATAAAAGCACACAAAATGTAAATAATT [CACACA_site8895]	10.04 ± 0.057
CAAAAATTACCCTTGTGTACACATATATTATATGTA [XGTACX_site1124]	11.6 ± 0.91
TTTTCAAAATGTTGTACACACAAAAAAAAAAAAAAA [CACACA_site1550]	11.5 ± 1
TTTATATGTTTTAAGTGTACACATATAATGTATTTT [XGTACX_site3069]	11.6 ± 0.91
AAAATTATATATTATAGTACATAAAATTTTGATATA [XGTACX_site994]	10.9 ± 0.56
TGAAATTTATAATAGTGTACAAAGAAAAAAAAAAAA [XGTACX_site4965]	11 ± 0.78
TGTTAATAAAGGTGTACACAAAATAAAAAAAATTAT [CACACA_site4288]	11.7 ± 0.92
GAAAAAAGAAAAAAAAGTACATATATTTAATAAGAC [XGTACX_site6912]	11.4 ± 0.86

Sequence	gcPBM binding intensity (ln)
TATATATATATTATATGTACGTATGTATGTATATAT [XGTACX_site6451]	11.3 ± 0.8
TATTATAATATTTATACACACATAATTTTGATAAAT [CACACA_site583]	9.95 ± 0.16
TGGAATAATCCGCGTACACACATATATATATTAAGA [CACACA_site4253]	11.6 ± 0.87
CGGATCTATAAGTGTACACAATCTAGCGAAAAGTTT [CACACA_site4932]	11.6 ± 1
TGGAAATTCTCAGGAGTGCATATTTGCAGTTTACGT [GTGCAC_site9768]	10.3 ± 0.25
TATAAATATAAATATACACACATATATTTATTTATA [CACACA_site6890]	9.645 ± 0.078
AAAAAAAAAAAAAAAAGTACACATAATTGTATATGT [XGTACX_site6339]	11.7 ± 0.75
TTTTTTTTTCCCGTAAATATTGAGACAACCATAATG [CACACA_negctrl_site41]	10.6 ± 0.54
TTAAAATTATAATACGTACACACCTTATCTTTTTGG [CACACA_site278]	11.5 ± 0.86
TATTGTATCCTTAATGCATGCACCAAATAAAAAAAG [TGCATGCA_site541]	10.5 ± 0.54
GTATATATATATAAAAGTACATGTTATGAAAAAAAA [XGTACX_site5410]	11.3 ± 0.81
TTGGATGATTAAGGGGGACACACGTTTATATATTTA [CACACA_site338]	11.4 ± 0.79
GGTGATATAATATATACATGCACATATATATTATTA [TGCATGCA_site970]	9.9 ± 0.042
TTTTTATAAAAATTATTAAAAAAATTATTTATAGCT [CACACA_negctrl_site265]	9.54 ± 0.12
AAGATATGTACTAATACACACACATATATATATATA [CACACA_site8249]	11.2 ± 0.79
ATATATTATTATAACTGTACTTTTTTTGTGGTTAAT [XGTACX_site8266]	11.5 ± 0.83
TTAGGTATATATAAACGTACTCACAATATCATATAA [XGTACX_site8743]	11.1 ± 0.71
ATTTTAAATATTTGTGGTACCCCTTTTTTGTAACAA [XGTACX_site5590]	11.8 ± 1.1
TTTTATTTATCTTAATGTACACATTTATATATATAT [XGTACX_site8588]	11.7 ± 1.3
AGTCTGAATAAAATTACACACATATACAGATATATA [CACACA_site5054]	9.8 ± 0.014
TATGTATAAAAATAATGTACAAAATATATTATATGT [XGTACX_site2794]	10.9 ± 0.4
AAATTAAAATAAAATAGTACATATATTTATATTTTT [XGTACX_site1687]	11.1 ± 0.69

Sequence	gcPBM binding intensity (ln)
TTTTTTAAAAATAACTGTACAGAGGCTGTTAGGATA [XGTACX_site2521]	11 ± 0.4
TTAATCTTTCCTACATGTACACACAGAAAAAAAAAA [XGTACX_site5213]	11.5 ± 1
GAGATATAAAAGTGTACACATATTGTTATCCATATT [CACACA_site5441]	11.8 ± 1
AATAATCATTTTCATAGTACGTATGATTAGAAAAAA [XGTACX_site2589]	11 ± 0.66
TATACAAAATATTTTACACACACATATATATACATA [CACACA_site2616]	10.01 ± 0.057
AAAAAAAAAAAAAAAAGTACAAATAAAAAAAAAATA [XGTACX_site4814]	11.4 ± 0.85
TCATATATATATATATGTACATATTTATGTATGTAT [XGTACX_site6291]	11.1 ± 0.66
TAATTTATAAATAATTGTACATAGTTTATTTAGATT [XGTACX_site4599]	10.9 ± 0.43
CATACACCCATACATACACACATACATATATATATA [CACACA_site8591]	10.2 ± 0.11
CAACATATGCATATGTGTACATATTTTATTTTCAAC [XGTACX_site2237]	11.7 ± 1.1
TCTTATTTTTTTATATATACAAAGTTTTATATATAT [GTGCAC_negctrl_site314]	9.915 ± 0.049
ATGAATTAACCTAATCGTACAATAAATATTATTATA [XGTACX_site596]	11 ± 0.81
AATAATTGTTAAAGGTGTACAATACGTATGTAAGAA [XGTACX_site1328]	11.5 ± 0.95
ACATAAGAACATATTTGTACGTATATAAATTAAATA [XGTACX_site6127]	11.4 ± 0.79
TTTGAGATGTGGTGTACACAAAATTAGGTACACATC [CACACA_site5773]	12 ± 0.85
CATATATAACATATAACACACATACTTAGTATTACA [CACACA_site5674]	10.1 ± 0.24
TTATAATTGTAAGGTAGTACATATAAATCAAATAAT [XGTACX_site7190]	11.5 ± 0.94
TATTTTTTTTTTATATGTACATAATTTCAAATAAAT [XGTACX_site7747]	11.4 ± 0.83
AAATATATATATATATATATATATATATATATATAT [CACACA_negctrl_site677]	10 ± 1
TTGTGTCATATATTTTGTAATCAAAATAATTTTATT [TGCATGCA_negctrl_site307]	10.1 ± 0.37
ACACATACAACGTGGTGTACAAATAATTATAATCAA [XGTACX_site2287]	11.1 ± 0.4
AATTGAAAAAGAAATTGTACATTTTATTTTTATTAT [XGTACX_site1973]	10.9 ± 0.42

Sequence	gcPBM binding intensity (ln)
TCAAATGTGTAATCTTGTACACATTAAAAGAAAAAA [XGTACX_site8822]	11.2 ± 0.83
TTATGTACAATTTCTTCTTTCTTTTTTCCTAAAGAC [CACACA_negctrl_site1193]	11.1 ± 0.57
GTTACATACCTATACACACACATATATAAATAAATA [CACACA_site6549]	10.2 ± 0.18
CTCAATATATTTGATTTACACACTTACAATGTATAT [CACACA_site8982]	10.04 ± 0.078
TTTTTTTTAAGAGATAGTACATAAATATTATAATAT [XGTACX_site4685]	11.1 ± 0.86
GGGGGGAGGGTGAATACACACGTAATAATCATAAAC [CACACA_site8502]	11.6 ± 0.79
TTTGATTTTAATGTGTGTACACATTTATTTATATAA [XGTACX_site4806]	11.8 ± 1.2
CAGTATTACATGAGGACACACACAAAAAAAATATAT [CACACA_site8156]	11.3 ± 0.86
AATAATTTTTAAATATAAACATTTTTTTTTTTTTTT [GTGCAC_negctrl_site532]	9.72 ± 0.057
CTTATTTCCTTTTGTAGTACCTTATAATATATATAA [XGTACX_site8873]	11.3 ± 0.69
ATATAAACATGTTTGTGTACGTAATATGAAAAATAA [XGTACX_site8157]	11.7 ± 1
ATCTAATAAAAATACACACACATATGATTTGTGAAT [CACACA_site1867]	10.1 ± 0.28
AATTAATAAGAAAGGTGTACAGAAAAAAAAAAATAT [XGTACX_site2106]	11.5 ± 0.8
ACCATTTGTACTTACGCACACATAAAATATATATAT [CACACA_site1545]	11.5 ± 1
GAATAAATAAGATACGTACACACATATACAAAATAT [CACACA_site3660]	11.7 ± 1.1
TAATCTTTCGTACATGTACACACAGAAAAAAAAAAA [CACACA_site8798]	11.8 ± 1.3
CCCATATTATAGGTGTGTACATAAAAGTATATATAA [XGTACX_site3629]	11.6 ± 0.95
CCCCCCCACAGACACACACACATACATACCACATAT [CACACA_site2306]	11.8 ± 0.76
AATACAGATAATACAACACACAAGTAATATAAACCT [CACACA_site5900]	9.975 ± 0.021
GAACGTATCATGTGTACACACAAATTGTTTTTTTTT [CACACA_site2020]	11.7 ± 0.91
AAAAAAAATTAAATAAATAAATATACACATATATAT [GTGCAC_negctrl_site394]	9.47 ± 0.26
ATATAAATAAAAAAAAGTACATAATATATAAAAATA [XGTACX_site3065]	11.5 ± 1
